The campaign covered roughly 1,600 compounds. About 1,100 (69%) were called active. The set was probably picked from earlier hits. Only a sample is shown. Entries with a potency or affinity are not part of this list. Records with an inconclusive call do not appear.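 Rule for the calls: active = signal drop with fitted half-maximal concentration no higher than twice the top valid tested concentration; inconclusive = flat curve with 30 to 70% signal loss, or poor fit; inactive = the rest, including signal rises and flat curves within 30%.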
Test: HepG2 cell cytotoxicity, dose response, cytotoxicity control for Shn3 inhibitor project, CellTiter-Glo, cherry-picked (AID 624134)
Details: HepG2 viability, CellTiter-Glo ATP luminescence, 48 h; series mostly up to 35 µM

Structure (SMILES)	outcome
CCC(CC)CN1C(N(C)C)=NC[C@@H]1CC(C)C	inactive
CCOC(=O)C1CCCN(S(=O)(=O)c2ccc(S(=O)(=O)N3CCCC3)cc2)C1 (configuration not stated)	inactive
CN(CC(=O)NCc1ccc2c(c1)OCO2)S(=O)(=O)c1ccc(Br)s1	inactive
Cc1cccc(CCN2C(N(C)C)=NC[C@@H]2CC(C)C)c1	inactive
O=C1C=C(N2CCOCC2)c2ccccc2C1=O	inactive
COc1cc(OC)c(OC)cc1/C=C1\CC(C)C/C(=C\c2cc(OC)c(OC)cc2OC)C1=O (configuration not stated)	inactive
Cc1ccc(C)c(S(=O)(=O)Nc2ccc(-n3cnnn3)cc2)c1	inactive
CC1(Cc2ccc(OC(F)(F)F)cc2)C(=O)Nc2c(Cl)ccc(Cl)c21 (configuration not stated)	inactive
Cc1nn(Cc2noc(C(=O)NC3CCC(C)CC3)n2)c(C)c1Br (configuration not stated)	inactive
Cc1nn(Cc2c(Cl)cccc2Cl)c(C)c1NC(=O)c1cn(-c2ccccc2)nc1-c1ccccc1	inactive
CCOC(=O)CC1CCCCN1C(=O)c1cc(COc2cccc3cnccc23)on1 (configuration not stated)	inactive
CCCOc1ccc2oc(=O)c3c(c2c1)CCCN3C(=O)CN1CCN(c2ncccn2)CC1	inactive
OC(c1ccccc1)C(O)C(c1ccccc1)N1CCCCC1 (configuration not stated)	inactive
OCCCNc1nccc(-c2cc(Nc3cccc(Cl)c3)ncn2)n1	inactive
OCCCNc1cc(-c2ccnc(Nc3cccc(Cl)c3)n2)ccn1	inactive
COc1ccc(OC)c(C(c2nnnn2Cc2ccccc2)N2CCN(C3CCCCC3)CC2)c1 (configuration not stated)	inactive
O=S(=O)(c1ccc(Cl)cc1)n1ccc2cccnc21	inactive
Cc1sc2ncnc(N3CCN(S(=O)(=O)c4ccccc4)CC3)c2c1C	inactive
O=C(CN1C(=O)C2CCCCC2C1=O)NC1CCCc2ccccc21 (configuration not stated)	inactive
CCc1ccc(-n2c(O)c(C=NCCN(CC)CC)c(=O)[nH]c2=O)cc1	inactive
CC(C)c1nnc(NC(=O)c2nc(S(=O)(=O)Cc3ccccc3)ncc2Cl)s1	inactive
O=C1CC(c2ccccc2)CC(O)=C1C=Nc1cccc(Cl)c1 (configuration not stated)	inactive
CC(=O)N1CCN(C(=O)CCc2cc(C(C)(C)C)c(O)c(C(C)(C)C)c2)CC1	inactive

Structure (SMILES)	outcome
COC(=O)[C@@]12CCCCN1[C@H](c1ccc(SC3CCCCC3)c(OC)c1)[C@@H]1C(=O)N(C)C(=O)[C@@H]12	inactive
CSc1nnc(NC(=O)c2nc(S(=O)(=O)Cc3cccc(C)c3)ncc2Cl)s1	inactive
CCSc1nnc(NC(=O)c2nc(S(=O)(=O)Cc3ccc(F)cc3)ncc2Cl)s1	inactive
Cc1ccc(CS(=O)(=O)c2ncc(Cl)c(C(=O)Nc3nnc(C(C)C)s3)n2)cc1	inactive
CC(C)(C)[C@@H]1COC(=O)[C@@H](NC(=O)OCC2c3ccccc3-c3ccccc32)C/C=C\C[C@@H](CC(=O)NCCO)C(=O)N1	inactive
C[C@H]1COC(=O)[C@H](NC(=O)OCC2c3ccccc3-c3ccccc32)C/C=C\C[C@H](CC(=O)N(CCO)Cc2ccccc2)C(=O)N1	inactive
O=C(CN1C(=O)c2ccccc2S1(=O)=O)c1ccc2c(c1)OCCCO2	inactive
COC(=O)[C@@]12CCCN1[C@H](c1ccc(-c3ccc(OC)cc3)cc1)[C@@H]1C(=O)N(C)C(=O)[C@@H]12	inactive
O=C1/C(=C/c2ccccn2)SC(=S)N1Nc1ncc(C(F)(F)F)cc1Cl	inactive
COc1cc(NC(=O)COc2cccc3c2OC(C)(C)C3)cc(OC)c1OC	inactive
CCOC(=O)c1c(C)[nH]c(C(=O)COC(=O)[C@H](C)N2C(=O)C3CCCCC3C2=O)c1C (some centres not stated)	inactive
CCOc1ccc(NS(=O)(=O)c2cc(C(=O)NCCN3CCOCC3)ccc2C)cc1	inactive
Cc1c(C(=O)N(Cc2cccc(Br)c2)C2CCS(=O)(=O)C2)oc2ccccc12 (configuration not stated)	inactive
CC1CCN(C(=O)c2ccc(N3C(=O)C4CCC(C)CC4C3=O)cc2)CC1 (configuration not stated)	inactive
Cc1c(CCOC(=O)CC23CC4CC(CC(C4)C2)C3)sc[n+]1CC(=O)c1ccc(Br)cc1	inactive
COc1ccccc1-n1cc([C@@H]2C[C@H]3CN(c4ccccc4)C(=O)[C@]34CCCN24)cn1	inactive
O=C(NNc1ccccc1)C(=O)NNS(=O)(=O)c1ccc(CCCl)cc1	inactive
O=C(CN1C(=O)c2ccccc2S1(=O)=O)c1ccc(Cl)cc1Cl	inactive
NC(=O)NC(CC(=O)NCCc1ccccn1)c1ccccc1Cl (configuration not stated)	inactive
CC1(C)CC(=O)c2c(nc(SCC(=O)Nc3nsc(-c4ccccc4)n3)c(C#N)c2-c2ccccc2)C1	inactive
CNS(=O)(=O)c1cccc(C(=O)OCc2cc(C(C)=O)ccc2OC)c1	inactive
CCN1C(=O)[C@H]2[C@@H](c3ccc(-c4ccc(OC)cc4)cc3)N3CCC[C@@]3(C(=O)OC)[C@H]2C1=O	inactive
Cc1ccc(S(=O)(=O)CCC(=O)OCC(=O)Nc2cc(S(=O)(=O)N3CCOCC3)ccc2C)cc1	inactive

Structure (SMILES)	outcome
CNC(=O)c1nnsc1S(=O)c1ccc(Cl)cc1 (configuration not stated)	inactive
COCCn1c(SCC(=O)/C=C2\N(C)c3ccccc3C2(C)C)nnc1-c1ccncc1	inactive
O=C1NCCOC(=O)[C@@H](Cc2ccc(F)cc2)CC/C=C/C[C@@H]1CC(=O)N(CCO)Cc1ccccc1	inactive
COc1c(CC=C(C)C)cc(C2CC(=O)c3c(O)cc(O)cc3O2)cc1CC=C(C)C (configuration not stated)	inactive
Cc1cc(=O)oc2c3c(cc(OCC(=O)Nc4ccc(CCO)cc4)c12)OC(C)(C)CC3	inactive
O=C(Nc1cc(F)ccc1F)N1CCN(c2ccnc3cc(Cl)ccc23)CC1	inactive
COc1ccccc1-n1ccnc(SCC(=O)NCc2ccccc2Cl)c1=O	inactive
Cc1ccc(S(=O)(=O)NCCc2cc3ccc(C)cc3[nH]c2=O)cc1	inactive
CC[C@H](C)C(=O)O[C@H]1C[C@@H](C)C=C2C=C[C@H](C)[C@H](CC[C@@H]3C[C@@H](O)CC(=O)O3)[C@H]21	inactive
COc1ccc(S(=O)(=O)N2CCN(c3cc(-c4ccccc4)nc4ncnn34)CC2)cc1	inactive
O=C(CSc1ccccn1)Nc1nonc1[N+](=O)[O-]	inactive
C=CC[C@H](CC(=O)N(CCO)Cc1ccccc1)C(=O)NC[C@H](OC(=O)[C@@H](CC=C)Cc1ccc(F)cc1)c1ccccc1	inactive
C=CCC[C@H](Cc1ccc(F)cc1)C(=O)OC[C@H](Cc1c[nH]c2ccccc12)NC(=O)[C@H](CC=C)CC(=O)N(CCO)Cc1ccccc1	inactive
C=CCOc1nc2c(c(=O)n(C)c(=O)n2C)n1Cc1ccc(Cl)cc1Cl	inactive
O=C(COC(=O)/C=C/c1ccc(OC(F)F)cc1)Nc1ccc2[nH]c(=O)[nH]c2c1	inactive
C[C@]12CC[C@H](O)CC1=CCC1C2CC[C@@]2(C)C1CCC21OCCO1 (some centres not stated)	inactive
Cc1csc(=O)n1CC(=O)OCC(=O)c1c(N)n(C)c(=O)n(C)c1=O	inactive
CS(=O)(=O)c1nc(-c2ccc(Br)cc2)cc(-c2ccccc2)c1C#N	inactive
Cc1ccc2c(c1)c(C1=c3ccccc3=NC1=O)c(O)n2C	inactive
CCCCN1CC(COCc2ccccc2)Oc2cccc(Oc3ccc(C)cc3)c2S1(=O)=O (configuration not stated)	inactive
COc1ccc2c(c1OC)C(=O)N1c3ccccc3C(=O)N(c3ccccc3F)C21 (configuration not stated)	inactive
CC1CN(C(=O)CCc2cc(C(C)(C)C)c(O)c(C(C)(C)C)c2)CC(C)O1 (configuration not stated)	inactive
CCOc1ccc(Cn2nnc(C(=O)Nc3cc(OC)cc(OC)c3)c2N)cc1	inactive

Structure (SMILES)	outcome
Cc1onc(-c2c(Cl)cccc2Cl)c1C(=O)N[C@@H]1C(=O)N2[C@@H]1SC(C)(C)[C@@H]2C(=O)O	inactive
Cc1onc(-c2ccccc2Cl)c1C(=O)N(C)C1CCCCC1	inactive
COCc1c(C(=O)Nc2cccc(S(=O)(=O)N3CCCCC3)c2)oc2ccccc12	inactive
COc1ccc(NC(=O)CCOc2cc(C)ccc2C)cc1S(=O)(=O)N1CCCCC1	inactive
O=C(CSc1nnc(-c2ccc(Cl)cc2Cl)n1C1CCCCC1)N1CCCC1	inactive
COC(=O)c1cn(NC(=O)c2cc([N+](=O)[O-])ccc2F)c(=O)c2ccccc12	inactive
CCCCN1C2=NCCCN2c2cc(C)c(C)cc21	inactive
CCN(CC)C(=O)[C@H]1C[C@H](CC(=O)NC/C=C(\C)CCC=C(C)C)C(=O)N2CCc3c([nH]c4cc(CCC(=O)N(C)C)ccc34)[C@]12C	inactive
COCCN1Cc2cccc(C(=O)Nc3ccc4c(c3)OCCO4)c2C1=O	inactive
Cc1ccc(CNC(=O)c2cc(-c3ccccc3C)nn2CC2CC(c3cccnc3)=NO2)cc1 (configuration not stated)	inactive
COc1ccc(N2C(=O)C(CC(=O)Nc3ccccc3)N(Cc3ccc(OC)c(OC)c3)C2=O)cc1 (configuration not stated)	inactive
COc1cc(NC(=O)c2cc3c(Cl)nc4ccccc4c3s2)cc(OC)c1OC	inactive
CCS(=O)(=O)c1ncc(Cl)c(C(=O)Nc2ccccc2OC)n1	inactive
COC(=O)c1ccccc1NC(=O)c1nc(S(=O)(=O)Cc2ccccc2)ncc1Cl	inactive
Cc1cccc(CS(=O)(=O)c2ncc(Cl)c(C(=O)Nc3nnc(C(C)C)s3)n2)c1	inactive
S=c1[nH]nc(COc2cccc3ccccc23)n1Cc1ccccc1	inactive
COC(=O)c1ccc(COC(=O)c2[nH]c(C)c(C(C)=O)c2C)o1	inactive
CCCc1nnc(NC(=O)c2nc(S(=O)(=O)Cc3ccc(C)cc3)ncc2Cl)s1	inactive
CCc1nnc(NC(=O)c2nc(S(=O)(=O)Cc3cccc(C)c3)ncc2Cl)s1	inactive
CN(C)S(=O)(=O)c1cccc(N=c2scc(-c3ccc4c(c3)NC(=O)CO4)n2CC2CCCO2)c1 (configuration not stated)	inactive
CC(C)(C)C(=O)Nc1cc(S(=O)(=O)N2CCCCC2)ccc1N1CCCCC1	inactive
Cc1ccc(-c2nc3ncccc3o2)cc1NC(=O)c1sc2ccccc2c1Cl	inactive
Cc1ccc2cc(CN(CC3CCCO3)C(=O)NC3CCCCC3)c(=O)[nH]c2c1C (configuration not stated)	inactive

From PubChem BioAssay AID624134 (Broad Institute, 2012)
